# Most compounds without a hit are left out; they make up all but 1.8% or so of the library.
# GSTO1 inh: GSTO1 inhibition, counter-screen for RBBP9 inhibitors; 1.1% of 300,000 active; AID 1974; recombinant GSTO1, activity-based probe fluorescence polarization; inhibition, % at 5.96 µM; P78417;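 active = inhibition above the campaign mean inhibition plus 3 SD, cut at about 35% in these data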;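 also: 0% = GSTO1-1 with DMSO and 100% = wells lacking GSTO1-1 enzyme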
# PME-1 primary: blocks human protein phosphatase methylesterase 1; Q9Y570; recombinant PME-1, FP-Rh probe fluorescence polarization; inhibition, % at 5.9 µM; 0.53% of 320,000 active; AID 2130;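 active = inhibition above the campaign mean of all compounds plus 3 SD, cut at about 26% in these data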;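 also: competitive labeling of PME-1 active site by serine hydrolase directed probe; 0% = PME-1 with DMSO and 100% = wells lacking PME-1 enzyme; inhibitors block probe labeling so polarization falls and inhibition rises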
# Target sequence (Q9Y570 whole entry, looked up): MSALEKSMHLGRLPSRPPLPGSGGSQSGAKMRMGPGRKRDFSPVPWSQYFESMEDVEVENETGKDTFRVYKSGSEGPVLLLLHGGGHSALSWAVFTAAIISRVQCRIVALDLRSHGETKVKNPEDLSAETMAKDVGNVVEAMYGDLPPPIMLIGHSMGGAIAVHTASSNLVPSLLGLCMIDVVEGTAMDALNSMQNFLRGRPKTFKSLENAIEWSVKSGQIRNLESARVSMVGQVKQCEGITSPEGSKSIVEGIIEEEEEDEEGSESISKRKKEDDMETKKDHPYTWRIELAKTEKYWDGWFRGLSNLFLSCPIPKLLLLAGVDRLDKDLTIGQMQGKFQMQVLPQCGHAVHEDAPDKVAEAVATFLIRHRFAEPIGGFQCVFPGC
# Fam108B inh: Fam108B inhibition, counter-screen for RBBP9 inhibitors | recombinant Fam108B, FP-Rh probe fluorescence polarization | inhibition, % at 9.51 µM | 0.33% of 300,000 active | AID 1947;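 active = inhibition above the screen mean inhibition plus 3 SD, computed separately per campaign, cut at about 18% in these data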;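 also: inhibitors lower polarization as less probe binds the enzyme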
# LYPLA2 inh: counter-screen for PME1 inhibitors: inhibitors of human LYPLA2. O95372. recombinant LYPLA2, FP-Rh probe fluorescence polarization. inhibition, % at 5.9 µM. 0.38% of 320,000 active;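 active = inhibition above the screen-wide mean plus 3 SD, limit set per campaign, cut at about 26% in these data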;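 also: 0% = LYPLA2 with DMSO and 100% = wells lacking LYPLA2 enzyme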
# LYPLA1 counter: LYPLA1 (human) inhibition in PME1 counter-screen. O75608. recombinant LYPLA1, FP-Rh probe fluorescence polarization. inhibition, % at 5.9 µM. 0.16% of 320,000 active. AID 2174;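 active = inhibition above the mean of all tested compounds plus 3 SD, set per campaign, cut at about 14% in these data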;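 also: inhibitors block serine hydrolase probe labeling of LYPLA1 so polarization falls; 0% = enzyme with DMSO and 100% = wells lacking LYPLA1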
# PAD4 inh: blocks human protein arginine deiminase 4. recombinant PAD4, RCA probe fluorescence polarization. inhibition, % at 6.36 µM. 0.41% of 330,000 active;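 active = percent inhibition above a cutoff equal to the mean of all tested compounds plus 3 SD, cut at about 15% in these data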;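 also: 0% = PAD4 with RCA probe and DMSO and 100% = probe without PAD4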
# Numbers without * were called inactive; / = not tested or not shown.
SMILES,GSTO1 inh,PME-1 primary,Fam108B inh,LYPLA2 inh,LYPLA1 counter,PAD4 inh
Oc1ccc(N=C/C=C/c2cccc(Br)c2)cc1-c1nc2ccccc2s1,35.2*,2.7,-0.5,6.2,0.5,0.4
COc1ccc(F)cc1S(=O)(=O)Nc1ccncc1,1.8,-2.5,-3.6,-1.3,-0.3,1.3
COCCCN1C(=O)c2ccc(C(=O)Nc3ccc(C)cc3C)cc2C1=O,-3.2,0.5,-2.4,-1.2,0.5,-2.4
Cc1ccc(S(C)(=O)=O)cc1C(=O)OCC(=O)N(Cc1ccccc1)Cc1ccccc1,/,6.1,/,0.2,0.6,-1.4
COc1ccc(-c2cc(-c3cc(OC)ccc3O)[nH]n2)cc1,0.2,65.7*,13.2,-4.1,-7.8,-3.5
COc1cccc(OCCNS(=O)(=O)c2ccccc2[N+](=O)[O-])c1,/,/,/,/,/,-3.4
CC(=O)N1C(=O)c2cccc3cccc(c23)C(=O)N1C(C)=O,2.2,7.6,1.6,2.0,0.7,1.8
CCOC(=O)C(C(C)=O)c1c(Br)c(O)c(O)c2c(C(=O)c3ccc(C)cc3)coc12 (stereo unspecified),67.4*,0.0,6.0,2.6,-5.1,2.4
COC(=O)c1ccc(COC(=O)[C@@H]2CC(O)CN2S(=O)(=O)c2ccccc2[N+](=O)[O-])cc1 (stereo partly specified),-0.8,1.2,-0.6,-2.5,0.4,-4.9
O=C(CSc1nnc(-c2ccccn2)n1Cc1ccco1)c1ccccc1,-0.1,-7.2,-3.9,-0.2,-2.8,-1.1
CN(C(=O)c1ccc(NC(=O)Cc2cccc(NC(=O)C3CCN(C(=O)c4ccccc4)CC3)c2)cc1)C1CCCC1,/,-2.7,/,-10.7,-3.7,-3.3
Cc1oc(-c2ccc(-c3ccccc3)cc2)nc1CN(CCO)C(C)C,5.9,0.5,1.4,2.8,-1.7,4.3
CC(C)c1ccc(NC2CCCN(C(=O)c3ccoc3)C2)cc1 (stereo unspecified),-0.3,-1.5,0.8,4.0,0.6,0.5
CC1=C(C)/C(=N\OS(=O)(=O)c2ccccc2)C=CC1=O,34.9*,-0.4,0.6,-0.4,-0.2,1.9
COc1ccc(CCNC(=O)c2ccc(Cl)c(S(=O)(=O)N3CCCC3)c2)cc1,/,5.8,/,5.5,0.3,-1.6
O=C(C[C@@H]1C/C=C\C[C@H](Cc2ccc(F)cc2)C(=O)OC[C@H]2CCCN2C1=O)NCCO,/,/,/,/,/,-2.2
CSc1ccc(CN(C)C(=O)CNC(=O)c2ccc3c(c2)OCO3)cc1,-1.8,-3.0,5.0,0.0,1.0,1.5
O=C(CCC(F)(F)F)N1CCCC(N2CCN(c3cccc(Cl)c3)CC2)C1 (stereo unspecified),-1.8,-5.9,-6.9,30.2*,-1.4,-2.5
Oc1ccc(O)cc1,55.9*,-2.2,-3.6,2.1,0.5,-2.5
Cc1ccc(C2=N/C(=C\c3ccc(F)cc3)C(=O)N2)cc1,/,-4.2,/,-5.6,-1.4,-3.6
CCOC(=O)C1(C)/C(=N/Nc2ccc(S(N)(=O)=O)cc2)C(=O)C(=O)N1c1ccccc1 (stereo unspecified),8.5,-4.8,0.9,-1.9,-3.8,-11.4
Oc1ccc(/C=N/N2CCOCC2)c(O)c1O,37.8*,3.7,5.6,-3.2,0.3,14.3
COc1cccc(-c2nnc(SC(C(=O)c3c[nH]c4ccccc34)c3ccccc3)n2C)c1 (stereo unspecified),3.9,56.0*,-3.1,-19.9,-9.7,2.9
CC(=O)NCc1ccc(C(=O)CCl)s1,77.8*,-7.8,-0.7,-2.1,1.1,1.4
CCc1ccc2nc(SCC(=O)N3CC(=O)Nc4ccccc43)c(C#N)cc2c1,-1.9,34.1*,-4.7,1.3,-0.8,-26.8
SMILES,GSTO1 inh,PME-1 primary,Fam108B inh,LYPLA2 inh,LYPLA1 counter,PAD4 inh
Cc1ccc(S(=O)(=O)CCC(=O)NCCN2C(=O)S/C(=C\c3ccccc3)C2=O)cc1,-3.6,35.1*,-3.4,0.2,1.0,-0.9
Nc1ccc2nc3c(=O)n(CCc4ccccc4)c(=O)[nH]c3nc2c1,11.2,39.5*,5.6,6.8,5.8,14.3
NS(=O)(=O)c1ccc(NC(=O)COC(=O)c2ccc([N+](=O)[O-])s2)cc1,43.9*,7.7,5.4,7.0,-1.3,-10.4
Cc1cc(COc2ccccc2)oc1C(=O)O,1.9,1.6,-1.8,7.5,0.8,-2.5
CCOC(=O)c1ccc(NC(=O)C(C)N2C(=O)c3ccccc3C2=O)cc1 (stereo unspecified),1.5,-2.3,-6.4,0.7,0.7,-1.1
Cc1cccc(Oc2cc(N)cc([N+](=O)[O-])c2)c1,2.2,-0.1,-4.5,31.2*,2.5,-0.1
COc1cc(C2c3c(c(C)c(C)oc3=O)Oc3c(C)c(C)oc(=O)c32)ccc1OS(=O)(=O)c1ccc(C)cc1,/,-6.5,/,-14.7,-10.4,-2.9

# High-throughput results deposited in PubChem by The Scripps Research Institute Molecular Screening Center.
